Results published in PubChem BioAssay (NCATS).
Records with an inconclusive call do not appear. Entries that show only a call come without a potency. Activity calls are given as the source filed them. Calls come from the whole dose curve; as a rule, active = well fitted inhibition curve with a large enough effect; inconclusive = small, poorly fitted or top-dose-only effect; inactive = flat fitted curve, though single readings scatter.

Molecular target: Calcium and integrin-binding protein 1 (Homo sapiens) (UniProt Q99828)
Assay: Primary qHTS for Identification of Calcium Integrin Binding Protein 1 (CIB1) Competitor (AID 1508620);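 note: GST tagged CIB1 binding a fluorescein labelled alphaIIb integrin peptide tracer; top concentration of the series differs between compounds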
Procedure, shortened: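 CIB1-GST (1 uM final) and compound incubated 15 min at room temperature before adding FITC-alphaIIb peptide tracer (100 nM final). Competition for binding read by fluorescence polarization (ex 480, em 540) after another 15 min at room temperature.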

Chain of Calcium and integrin-binding protein 1 (Homo sapiens) (Q99828 whole entry, looked up): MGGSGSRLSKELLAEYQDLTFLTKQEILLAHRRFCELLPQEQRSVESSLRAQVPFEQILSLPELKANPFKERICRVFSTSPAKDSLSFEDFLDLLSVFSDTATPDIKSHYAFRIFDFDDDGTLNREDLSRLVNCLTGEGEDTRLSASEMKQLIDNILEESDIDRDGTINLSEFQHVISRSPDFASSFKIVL

SMILES	Potency
CC(=O)OC(C)(C)/C=C/C(=O)[C@](C)(O)[C@H]1C(O)C[C@@]2(C)[C@@H]3CC=C4[C@@H](C=C(O[C@@H]5O[C@H](CO)[C@@H](O)[C@H](O)[C@H]5O)C(=O)C4(C)C)[C@]3(C)C(=O)C[C@]12C (some centres not stated)	inactive
COCCCNC(=O)c1ccc(Cn2c(=O)c3ccccc3n(Cc3ccc(C(C)C)cc3)c2=O)cc1	inactive
Nc1nc2c(ncn2C2OC3COP(=O)(O)OC3C2O)c(=O)[nH]1 (configuration not stated)	inactive
CC(C)=C[C@@H]1[C@H](CO[C@@H]2O[C@H](CO)[C@@H](O)[C@H](O)[C@H]2O)C1(C)C	inactive
CC1CCCC(O)CCC/C=C/c2cc(OS(=O)(=O)O)cc(O)c2C(=O)O1 (configuration not stated)	inactive
O=C(Nc1cnc(Cl)nc1)c1ccc(F)c(F)c1	inactive
CCOc1ccc(-n2c([C@@H](C)N(Cc3cccnc3)C(=O)Cc3ccc(OC(F)(F)F)cc3)nc3ncccc3c2=O)cc1	inactive
C/C=C(\C)C(=O)O[C@H]1C=C(CO)C(=O)[C@H](OC(C)=O)[C@H]1C(C)C	inactive
CC(C)(C)c1ccc(C(=O)Nc2cc(Cl)c(Br)cc2C(=O)O)cc1	inactive
CCOc1ccc(-n2c(C(C)N(Cc3cccnc3)C(=O)Cc3ccc(F)c(C(F)(F)F)c3)nc3ncccc3c2=O)cc1 (configuration not stated)	inactive
C=C(C)C(=O)O[C@H]1C[C@@](C)(O)C2(O)CCC(C)(/C=C3/OC(=O)C(COC)=C31)O2 (some centres not stated)	inactive
CO[C@@H]1CC(OC2CCC3(C)C(CCC45CCC(C6=CC(=O)OC6)C(C)(CCC43)C5=O)C2)O[C@H](C)[C@@H]1O[C@@H]1O[C@H](CO[C@@H]2O[C@H](CO)[C@@H](O)[C@H](O)[C@H]2O)[C@@H](O)[C@H](O)[C@H]1O (some centres not stated)	inactive
